From the supplement of paper PMC3545927
The list shows a part of the results. How many sequences the whole screen found active is unknown.

Biological target: furin, P09958
Test: furin cleavage Z-score vs untreated control; higher = more cleavage, active = 3.5 or more, inactive = 1 or less, 8 variable residues between constant flanks
Summary of the method: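 Magnetic beads held 8-mer peptides by the N-terminus, each fused to a cDNA oligonucleotide, and purified furin was added for 7.5, 15 or 30 min. Released DNA was sequenced after PCR adapter tagging. The cleavage Z-score is the log count relative to furin-free reactions, lowess-adjusted and divided by median absolute deviation.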
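Further: purified furin at 1:10 enzyme:substrate in 50 mM HEPES pH 7.5.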

Chain of furin, P09958 (P09958 whole entry): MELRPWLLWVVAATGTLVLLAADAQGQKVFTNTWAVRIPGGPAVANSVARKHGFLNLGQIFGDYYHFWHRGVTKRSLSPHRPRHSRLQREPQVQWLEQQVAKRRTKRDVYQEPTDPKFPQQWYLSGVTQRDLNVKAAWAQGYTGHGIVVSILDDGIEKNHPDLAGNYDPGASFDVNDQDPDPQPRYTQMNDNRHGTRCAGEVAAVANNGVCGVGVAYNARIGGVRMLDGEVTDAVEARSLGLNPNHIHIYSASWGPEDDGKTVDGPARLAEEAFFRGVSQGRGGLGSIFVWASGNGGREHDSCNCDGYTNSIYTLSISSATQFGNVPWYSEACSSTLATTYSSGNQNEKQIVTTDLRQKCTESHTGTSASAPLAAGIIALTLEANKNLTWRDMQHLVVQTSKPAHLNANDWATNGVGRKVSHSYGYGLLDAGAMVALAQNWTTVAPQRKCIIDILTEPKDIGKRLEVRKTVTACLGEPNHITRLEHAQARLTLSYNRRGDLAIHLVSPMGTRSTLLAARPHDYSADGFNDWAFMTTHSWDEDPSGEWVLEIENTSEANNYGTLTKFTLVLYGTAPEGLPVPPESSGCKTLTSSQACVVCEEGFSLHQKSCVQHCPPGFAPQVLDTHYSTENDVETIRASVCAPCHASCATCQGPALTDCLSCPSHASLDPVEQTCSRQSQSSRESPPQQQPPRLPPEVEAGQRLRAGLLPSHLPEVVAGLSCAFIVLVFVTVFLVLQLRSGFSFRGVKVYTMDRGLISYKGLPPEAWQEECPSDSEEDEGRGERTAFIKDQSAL

Row | Sequence | furin cleavage Z-score (7.5 min) | furin cleavage Z-score (15 min) | furin cleavage Z-score (30 min)
1 | CAEVVTYTWVAGNASASA [HC157] | -1.14 (inactive) | -2.61 (inactive) | -1.31 (inactive)
2 | CAVRRRAADQAGNASASA [FS-3143] | -0.697 (inactive) | 0.216 (inactive) | 1.49
3 | CAVRRRVQRMAGNASASA [FS-1662] | 9.65 (active) | 8.64 (active) | 6.99 (active)
4 | CAVVARSVNGAGNASASA [FS-1816] | -0.0409 (inactive) | 0.74 (inactive) | 1.63
5 | CAGEGAVQWMAGNASASA [HC1115] | -1.9 (inactive) | -0.502 (inactive) | -1.06 (inactive)
6 | CAASRCWVAMAGNASASA [HC278] | 1.39 | -0.873 (inactive) | 1.5
7 | CAVRRRSVQQAGNASASA [FS-2856] | 3.6 (active) | 4.13 (active) | 4.51 (active)
8 | CAEIPCHRPSAGNASASA [HC2324] | 1.27 | 0.0659 (inactive) | -0.381 (inactive)
9 | CALRTRPRRFAGNASASA [FS-58] | 10.2 (active) | 12.6 (active) | 10.4 (active)
10 | CALHQRVRRFAGNASASA [FS-820] | 8.84 (active) | 10.6 (active) | 9.12 (active)
11 | CARRFRAALGAGNASASA [FS-3046] | -0.151 (inactive) | -1.57 (inactive) | 1.09
12 | CARRFRPRRSAGNASASA [FS-1073] | 10.2 (active) | 9.93 (active) | 8.02 (active)
13 | CAPGQRVEFLAGNASASA [HC1469] | -0.0222 (inactive) | -0.699 (inactive) | -1.16 (inactive)
14 | CARRFAQALPAGNASASA [HC1300] | 0.481 (inactive) | 1.31 | -0.76 (inactive)
15 | CARRFRPRRFAGNASASA [FS-1072] | 9 (active) | 10.6 (active) | 9.46 (active)
16 | CATTPLSGSWAGNASASA [HC44] | -0.768 (inactive) | -0.103 (inactive) | 0.0356 (inactive)
17 | CASTPCSAHQAGNASASA [HC2582] | -0.092 (inactive) | -1.41 (inactive) | -0.516 (inactive)
18 | CAMETKLITWAGNASASA [HC650] | -0.69 (inactive) | -0.554 (inactive) | -0.78 (inactive)
19 | CAISQAEAALAGNASASA [HC531] | -1.47 (inactive) | -0.433 (inactive) | -1.7 (inactive)
20 | CAVVCCIMSYAGNASASA [HC105] | 1.49 | 0.708 (inactive) | 1.08
21 | CAYRGRHRRFAGNASASA [FS-152] | 5.94 (active) | 6.27 (active) | 6.98 (active)
22 | CAYRGRCRKSAGNASASA [FS-923] | 0.471 (inactive) | 1.55 | 0.866 (inactive)

Row | Sequence | furin cleavage Z-score (7.5 min) | furin cleavage Z-score (15 min) | furin cleavage Z-score (30 min)
23 | CATAQGMKRSAGNASASA [FS-725] | 1.25 | 1.19 | -0.124 (inactive)
24 | CAKLRRNRRSAGNASASA [FS-1221] | 5.36 (active) | 6.08 (active) | 4.35 (active)
25 | CAHTQRNRRSAGNASASA [FS-799] | 11.3 (active) | 12.6 (active) | 10.4 (active)
26 | CATVSGFVSLAGNASASA [HC358] | 0.667 (inactive) | -0.762 (inactive) | 1.14
27 | CAEDEVPCHRAGNASASA [HC2451] | 1.14 | 0.677 (inactive) | 1.09
28 | CANRERSKRDAGNASASA [FS-182] | 13.6 (active) | 14.6 (active) | 10.7 (active)
29 | CAPLTNSRGEAGNASASA [HC1503] | -0.174 (inactive) | -0.452 (inactive) | 1.07
30 | CAPLTRSKRDAGNASASA [FS-700] | 15 (active) | 15 (active) | 10.2 (active)
31 | CATRSRSERDAGNASASA [FS-884] | 2.38 | 3.17 | 0.745 (inactive)
32 | CANWAKVLVVAGNASASA [HC344] | 0.338 (inactive) | -0.0162 (inactive) | 1.26
33 | CAQGYKVLVLAGNASASA [HC784] | -0.106 (inactive) | -0.421 (inactive) | -0.768 (inactive)
34 | CAPRAKVKREAGNASASA [FS-281] | 11.8 (active) | 10.8 (active) | 7.73 (active)
35 | CAGGGRSKRDAGNASASA [FS-997] | 12.9 (active) | 11.9 (active) | 8.83 (active)
36 | CATRCHCGAEAGNASASA [HC1174] | -0.133 (inactive) | -0.874 (inactive) | -0.744 (inactive)
37 | CAHDSPDAELAGNASASA [HC1270] | -0.658 (inactive) | -0.493 (inactive) | -0.66 (inactive)
38 | CAVVCCSMCYAGNASASA [HC2080] | 0.362 (inactive) | -0.833 (inactive) | 2.39
39 | CAQWHLSKRDAGNASASA [FS-485] | 0.736 (inactive) | 2.32 | 1.82
40 | CAQEVRSKRDAGNASASA [FS-622] | 14.6 (active) | 15.6 (active) | 10.9 (active)
41 | CAKERRSKRDAGNASASA [FS-934] | 12.1 (active) | 12.8 (active) | 8.75 (active)
42 | CAREKKADRDAGNASASA [FS-2913] | 0.241 (inactive) | -0.361 (inactive) | -1.01 (inactive)
43 | CAPRALRKRDAGNASASA [FS-1603] | 9.96 (active) | 9.61 (active) | 8.35 (active)
